Where a name gives a salt, the structure may show the parent alone. ± gives the standard deviation of the averaged measurements.
What follows are molecules tested on MDA-MB-231 (assay: kynurenine production, fold change vs DMSO IFNg/TNF control; higher = more kynurenine produced (less inhibition)). Settings: pre-treatment time: 18 h then 24 h IFNg/TNF.
Procedure, shortened: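 After trichloroacetic acid and p-dimethylaminobenzaldehyde treatment, supernatants were read at 492 nm, with 0–100 μM standards. These came from MDA-MB-231 cells (7 × 10^4/well, 96-well plates) pre-treated 18 h with natural products in 0.1% DMSO and then exposed 24 h to IFNγ (1 U/ml) and TNF (6.25 ng/ml) at 37°C. Values for kynurenine production are fold changes over same-plate cytokine-stimulated vehicle wells, averaged over duplicate plates in the first screening round.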

| Structure (SMILES) | kynurenine production |
| --- | --- |
| C[C@@H]1CC[C@@]2(OC1)O[C@H]1[C@@H](O)[C@H]3[C@@H]4CC[C@H]5C[C@@H](O[C@@H]6O[C@H](CO)[C@H](O[C@@H]7O[C@H](CO)[C@@H](O)[C@H](O[C@@H]8OC[C@@H](O)[C@H](O)[C@H]8O)[C@H]7O[C@@H]7O[C@H](CO)[C@H](O)[C@H](O[C@@H]8O[C@H](CO)[C@@H](O)[C@H](O)[C@H]8O)[C@H]7O)[C@H](O)[C@H]6O)[C@H](O)C[C@]5(C)[C@H]4CC[C@]3(C)[C@H]1[C@@H]2C [Digitonin] (compound dose: 10 uM) | 0.617 ± 0.019 |
| CC(C)=CCCC(C)(O)C1CCC2(C)C1C(O)CC1C3(C)CCC(OC4OC(CO)C(O)C(O)C4O)C(C)(C)C3CCC12C [20(R)-Ginsenoside Rh2] (compound dose: 10 uM) | 0.958 ± 0.21 |
| COc1cc(C(=O)O[C@H]2[C@@H]3C=CO[C@@H](O[C@@H]4O[C@H](CO)[C@@H](O)[C@H](O)[C@H]4O)[C@@H]3[C@@]3(CO)O[C@@H]23)ccc1O [Picroside II] (compound dose: 10 uM) | 0.919 ± 0.16 |
| C=C1[C@@H]2CCC3[C@@](CC[C@@H]4[C@H](C(=O)O)C[C@@H](O[C@@H]5O[C@H](CO)[C@@H](OS(=O)(=O)O)[C@H](OS(=O)(=O)O)[C@H]5OC(=O)CC(C)C)C[C@@]34C)(C2)[C@@H]1O (stereo not given in full) [Atractyloside (potassium salt)] (compound dose: 10 uM) | 0.945 ± 0.02 |
| C[C@@H]1C(=O)O[C@H]2[C@H](O)[C@@]34O[C@@H]5OC(=O)[C@H](O)[C@@]56[C@H](C(C)(C)C)[C@H](O)C(OC3=O)[C@]64[C@@]12O (stereo not given in full) [Ginkgolide C] (compound dose: 10 uM) | 0.947 ± 0.088 |
